The target in test [1] is Voltage-gated inwardly rectifying potassium channel KCNH2 (Homo sapiens) (UniProt Q12809). In words: qHTS Assay for Small Molecule Inhibitors of the Human hERG Channel Activity (AID 588834).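 Also: lower thallium flux fluorescence means stronger hERG block; nearly all actives have a fitted effect of over 50% in size.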 Also: potency is read from the fitted curve at half-maximal effect. A digest of the protocol: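 U2OS cells transduced with hERG via BacMam (MOI ~100), plated 2000/well, loaded with FluxOR thallium dye, compound ~10 min, then stimulation buffer; fluorescence decrease read kinetically; AC50 from Hill fits.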
Chain of Voltage-gated inwardly rectifying potassium channel KCNH2 (Homo sapiens) (Q12809 whole entry, looked up): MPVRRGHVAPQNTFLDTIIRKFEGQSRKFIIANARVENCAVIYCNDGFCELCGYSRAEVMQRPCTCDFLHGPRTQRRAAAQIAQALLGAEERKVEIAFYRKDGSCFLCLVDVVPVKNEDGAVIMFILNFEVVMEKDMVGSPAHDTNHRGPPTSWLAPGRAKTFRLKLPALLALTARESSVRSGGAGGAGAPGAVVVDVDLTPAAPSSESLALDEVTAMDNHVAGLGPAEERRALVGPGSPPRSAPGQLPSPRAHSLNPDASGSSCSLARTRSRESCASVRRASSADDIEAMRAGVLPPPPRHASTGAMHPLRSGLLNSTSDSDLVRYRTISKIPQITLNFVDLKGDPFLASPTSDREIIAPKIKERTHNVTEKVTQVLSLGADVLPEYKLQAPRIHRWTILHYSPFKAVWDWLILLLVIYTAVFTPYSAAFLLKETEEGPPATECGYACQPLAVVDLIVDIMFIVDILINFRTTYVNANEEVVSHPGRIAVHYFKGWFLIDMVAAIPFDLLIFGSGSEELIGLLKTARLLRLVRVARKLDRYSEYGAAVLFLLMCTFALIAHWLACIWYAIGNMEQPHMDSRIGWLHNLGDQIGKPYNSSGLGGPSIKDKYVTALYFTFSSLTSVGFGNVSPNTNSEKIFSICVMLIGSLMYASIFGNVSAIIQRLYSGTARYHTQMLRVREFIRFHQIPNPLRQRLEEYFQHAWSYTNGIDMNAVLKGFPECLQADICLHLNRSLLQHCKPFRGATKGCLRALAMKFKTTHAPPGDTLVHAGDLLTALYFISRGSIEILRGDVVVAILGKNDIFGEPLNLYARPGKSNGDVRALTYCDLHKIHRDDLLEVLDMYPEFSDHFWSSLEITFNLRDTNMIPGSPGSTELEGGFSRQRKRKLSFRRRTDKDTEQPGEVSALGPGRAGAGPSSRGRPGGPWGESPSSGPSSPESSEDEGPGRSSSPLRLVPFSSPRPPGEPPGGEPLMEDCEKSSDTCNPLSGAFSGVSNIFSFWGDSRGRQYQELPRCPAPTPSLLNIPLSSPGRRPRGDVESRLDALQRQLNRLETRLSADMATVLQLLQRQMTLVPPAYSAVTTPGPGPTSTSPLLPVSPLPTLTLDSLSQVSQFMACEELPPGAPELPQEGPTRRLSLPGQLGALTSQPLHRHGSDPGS
(In general: Quantitative high-throughput screening tests each substance at several concentrations.)

Test [2] addresses Furin (Homo sapiens) (UniProt P09958). In words: Furin counterscreen qHTS for Zika virus inhibitors (AID 1347149). Also: nearly all actives have a fitted effect of over 70% in size. Also: potency is read from the fitted curve at half-maximal effect.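 As to activity change, negative = inhibition: purified recombinant full-length human furin enzyme at 5 nM; fluorescence gain from furin cutting a BOC-RVRR-AMC peptide substrate over 15 min; top concentration of the series differs between compounds; plate controls were no-inhibitor control for no effect and no-enzyme control for full effect.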 The procedure, abridged:
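Fluorogenic cleavage of BOC-RVRR-AMC (2 microM final, Km ~15 µM) was monitored (ex 340, em 450 nm) at 37C after 15 min RT preincubation of 5 nM furin with compounds in HEPES pH 7.0 buffer with CaCl2 and Triton X-100. Percent inhibition was fitted to a 4-parameter Hill curve.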
(In general: The purpose of a counterscreen is to sort out artefacts and off-target activity.)

Test [3] concerns Zika virus NS2B-NS3 protease (linked construct). In words: 384 well plate NINDS Rhodamine confirmatory qHTS for Zika virus inhibitors (AID 1347164).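 Also: fluorescence from protease cleavage of Ac-LKRR-rhodamine 110 substrate; nearly all actives have a fitted effect of over 65% in size.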 Also: potency is read from the fitted curve at half-maximal effect.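 As to activity change, negative = inhibition: top concentration of the series differs between compounds; plate controls were no-inhibitor control for no effect and no-enzyme control for full effect.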 A digest of the protocol: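 Linked protease at a final 5 nM, 30 nM or 60 nM was preincubated ~15 min with compounds, then given 10 microM Ac-LKRR-Rhodamine 110. Fluorescence (ex 485/em 538 nm) after 25 min in the dark at room temperature.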

The nature of test [4]: Vero cells viability qHTS for Zika virus inhibitors (AID 1347167). Also: % is scaled to controls: 0 for no effect and ±100 for the full control effect. The procedure, abridged:
(§1)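 Compounds were tested in concentration series on cells grown in DMEM containing 4% FBS. After 24 to 48 hours, cellular ATP was measured by luminescence with CellTiter Glo.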

Test [5] is described as follows: HepG2 cells viability qHTS for Zika virus inhibitors (AID 1347168). Also: % is scaled to controls: 0 for no effect and ±100 for the full control effect. The procedure, abridged:
as §1

The nature of test [6]: S16 Schwann cell PMP22 intronic element beta-lactamase assay (AID 624044; calls by dose curve;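 also: 0% = DMSO and -100% = potassium clavulanate positive control; nearly all actives have a fitted effect of over 15% in size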). The procedure, abridged: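 Rat S16 Schwann cells with beta-Lac driven by a PMP22 intronic element, compound-treated 24 h at 37 °C. LiveBLAzer FRET B/G read: 460 nm normalized to potassium clavulanate vs DMSO; 535 nm FRET as viability; concentration-effect curves classified.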
Test [7] in a line: qHTS profiling for inhibitors of Plasmodium falciparum proliferation (AID 504749). Also: potency is read from the fitted curve at half-maximal effect; nearly all actives have a fitted effect of over 60% in size. Particulars: P. falciparum in erythrocytes, SYBR Green DNA, 72 h. The procedure, abridged:
(§2)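 Three-day growth assay of blood-stage parasites in erythrocytes (0.3% parasitemia, 2.5% hematocrit) at 37 C, 5% CO2, quantified by SYBR Green DNA staining after overnight detergent lysis.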

The subject of test [8] is 7G8. The test is described as above. Particulars: P. falciparum in erythrocytes, SYBR Green DNA, 72 h; series mostly up to 28.7 µM. A digest of the protocol: as §2
Test [9] has as its target N-terminal Xaa-Pro-Lys N-methyltransferase 1 (Homo sapiens) (UniProt Q9BV86). Kind of test: Confirmatory qHTS for Inhibitors of N-terminal methyltransferase 1 (NTMT1): MTaseGlo Assay (AID 1645874). Also: nearly all actives have a fitted effect of over 65% in size. Also: potency is read from the fitted curve at half-maximal effect.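 As to activity change, negative = inhibition: luminescence from SAH made as NTMT1 methylates SPKRIA peptide using SAM; 0% = DMSO control and -100% = no-enzyme control.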 The procedure, abridged:
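Compounds are incubated with 125 nM NTMT1 and 100 uM SAM for 15 min before the SPKRIA peptide (1 uM) starts a 30 min room-temperature methylation. SAH is measured by coupled luciferase luminescence and curves fitted to a Hill equation.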

A short description of test [10]: NCATS anti-infectives library activity on HEK293 viability as a counter-qHTS vs the C. elegans viability qHTS (AID 1745854).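 Also: HEK293 cells exposed to compounds for 24 hr before the viability read; % is scaled to controls: 0 for no effect and ±100 for the full control effect.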 A digest of the protocol:
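Cytotoxicity in human HEK293 cells is measured by ATP-dependent CellTiter-Glo luminescence following a 24 hr incubation with titrated library compounds at 37C. Top final concentration is 41.7 uM.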

The target of test [11] is Glucocorticoid receptor (Homo sapiens) (UniProt P04150). Kind of test: GR-GFP Redistribution (AID 450;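 active = compounds whose dose series gives a full or clear partial fitted curve of increased nuclear translocation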; also: potency is read from the fitted curve at half-maximal effect). Particulars: U2OS GR-GFP nuclear translocation, laser cytometry, 2 h.
Chain of Glucocorticoid receptor (Homo sapiens) (P04150 whole entry, looked up, the tested form may be a part): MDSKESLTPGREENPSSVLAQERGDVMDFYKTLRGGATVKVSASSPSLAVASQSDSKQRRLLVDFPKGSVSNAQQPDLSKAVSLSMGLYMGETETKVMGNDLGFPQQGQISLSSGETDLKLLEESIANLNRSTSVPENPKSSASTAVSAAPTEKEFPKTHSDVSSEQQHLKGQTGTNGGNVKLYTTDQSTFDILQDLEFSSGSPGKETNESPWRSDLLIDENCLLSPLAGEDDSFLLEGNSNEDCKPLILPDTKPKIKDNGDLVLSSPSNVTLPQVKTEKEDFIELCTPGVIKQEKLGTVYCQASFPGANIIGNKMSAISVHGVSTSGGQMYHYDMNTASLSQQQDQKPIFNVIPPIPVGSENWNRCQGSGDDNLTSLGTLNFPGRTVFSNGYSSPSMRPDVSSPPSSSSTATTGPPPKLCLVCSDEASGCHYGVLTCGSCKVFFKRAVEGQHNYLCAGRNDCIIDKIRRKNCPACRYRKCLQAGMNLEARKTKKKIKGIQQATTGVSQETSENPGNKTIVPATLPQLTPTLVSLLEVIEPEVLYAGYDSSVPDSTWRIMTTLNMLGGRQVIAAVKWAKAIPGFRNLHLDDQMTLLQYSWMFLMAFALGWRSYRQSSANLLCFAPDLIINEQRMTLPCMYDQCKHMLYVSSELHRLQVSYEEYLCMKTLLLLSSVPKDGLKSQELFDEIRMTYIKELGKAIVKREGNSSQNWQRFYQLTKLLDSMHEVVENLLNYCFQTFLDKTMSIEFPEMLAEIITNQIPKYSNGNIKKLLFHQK
The target is the same in test [12]. In words: GR-EFC Redistribution (AID 451; calls by dose curve; also: potency is read from the fitted curve at half-maximal effect). Particulars: CHO-K1 GR-EFC translocation, beta-gal luminescence, 2 h. The procedure, abridged: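 Translocation of GR-ED fusion to nuclear EA restores b-gal, read by luminescence after 1 h room-temperature detection. Engineered CHO-K1 biosensor cells, 1,000/well, exposed 2 h at 37 C to titrations up to 46 uM final.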
Test [13] has as its target Mitogen-activated protein kinase 10 (Mus musculus) (UniProt Q61831). In words: JNK3 AlphaScreen Assay (AID 530; active = well fitted curve in either direction with a large enough effect, not every such curve was filed as active;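 also: kinase came from lysate of stimulated human HepG2 cells; signal reports phosphorylation of biotinylated GST-cJun 1-79 at Ser73 with 10 µM ATP; % is scaled to controls: 0 for no effect and ±100 for the full control effect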). A digest of the protocol:
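Room-temperature AlphaScreen kinase assay; pre-activated HepG2 lysate as JNK3 source, biotin-GST-cJun(1-79) substrate, 10 uM ATP, compound 15 min preincubation.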

Test [14] concerns the target Cytochrome P450 2C19 (Homo sapiens) (UniProt P33261). Kind of test: qHTS Assay for Inhibitors and Substrates of Cytochrome P450 2C19 (AID 899). Also: potency is read from the fitted curve at half-maximal effect; nearly all actives have a fitted effect of over 60% in size. A digest of the protocol:
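Reactions contain 5nM enzyme, 10uM Luciferin-H EGE (KM) and 50mM KPO4; compound preincubates 10 min at 37C, NADPH regeneration starts turnover for 60 min. Luminescence after detection reagent gives activity.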

In test [15] the target is DNA dC->dU-editing enzyme APOBEC-3G (Homo sapiens) (UniProt Q9HC16). Kind of test: qHTS for inhibitors of Vif-A3G interactions: Validation (AID 588379). Also: 0% is about no effect. A digest of the protocol: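 HeLa cells stably expressing Vif and A3G-eYFP, 700 cells/well, incubated overnight at 37 deg C, then exposed to compound overnight at 37 deg C. Inhibition of Vif-mediated degradation read as increased yellow fluorescence (Ex 488/Em 500-530) by laser-scanning cytometry.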
Chain of DNA dC->dU-editing enzyme APOBEC-3G (Homo sapiens) (Q9HC16 whole entry, looked up): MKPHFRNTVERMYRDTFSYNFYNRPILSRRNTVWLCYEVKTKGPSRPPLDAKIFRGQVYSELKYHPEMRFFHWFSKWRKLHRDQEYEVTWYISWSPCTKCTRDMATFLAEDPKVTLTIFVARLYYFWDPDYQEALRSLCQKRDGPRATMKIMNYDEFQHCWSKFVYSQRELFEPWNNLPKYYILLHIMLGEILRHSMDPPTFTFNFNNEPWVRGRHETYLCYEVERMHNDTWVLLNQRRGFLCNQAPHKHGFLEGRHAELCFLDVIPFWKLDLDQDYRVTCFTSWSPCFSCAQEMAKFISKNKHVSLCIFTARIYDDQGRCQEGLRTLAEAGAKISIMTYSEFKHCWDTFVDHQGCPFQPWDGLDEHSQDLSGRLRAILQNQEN

Test [16] can be described thus: AP1 Signaling Pathway (AID 357; active = well fitted curve in either direction with a large enough effect, not every such curve was filed as active). Particulars: ME-180 (cervical carcinoma) AP-1-bla reporter, EGF-induced, beta-lactamase ratio, 5 h. A digest of the protocol: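 In this screen, ME-180 cells in Opti-MEM with 0.5% dialyzed FBS received EC50 EGF and compound titrations for 5 h. AP-1 reporter beta-lactamase was detected via CCF4 ratio, giving AC50 for positive and negative modulators.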

Test [17] has as its target Cytochrome P450 3A4 (Homo sapiens) (UniProt P08684). Kind of test: qHTS Assay for Inhibitors and Substrates of Cytochrome P450 3A4 (AID 884). Also: nearly all actives have a fitted effect of over 50% in size. Also: potency is read from the fitted curve at half-maximal effect. A digest of the protocol:
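20 nM human CYP3A4 with 25 uM Luciferin-PPXE (at KM) in 200 mM KPO4, preincubated 10 min with compound; NADPH regeneration started a 60 min RT reaction. Luciferin detected by luminescence, normalized to 57 uM ketoconazole as full inhibition.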

Test [18] in a line: Confirmation and Secondary Assay for Modulators of Hemoglobin Beta Chain Splicing at IVS2 654 locus (AID 910).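 Also: HeLa cells stably carrying EGFP split by mutant beta-globin IVS2-654 intron; per-well total GFP intensity by laser scanning cytometry after 2-day treatment; % of control where 0% means no effect.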 A digest of the protocol: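 Readout: per-well total peak green fluorescence (488 nm ex, 500–520 nm em) from objects 5–250 µm, reflecting correct splicing of an EGFP-654 reporter. Compounds were applied for 2 days at 37 °C to overnight-plated HeLa EGFP-654 cells; controls were DMSO and 500 nM IVS2-654 PNA.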

A short description of test [19]: Confirmation and Secondary Assay for Modulators of Hemoglobin Beta Chain Splicing at IVS2 705 locus (AID 930).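 Also: HeLa cells stably expressing the EGFP-705 splicing reporter; GFP fluorescence per well restored by corrected splicing of the IVS2-705 intron in EGFP; % of control where 0% means no effect.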 A digest of the protocol:
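Secondary splice-site specificity test uses HeLa expressing CMV-driven EGFP interrupted by IVS2-705; cells were treated 2 days at 37C with 500 nM antisense PNA as positive control.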

The nature of test [20]: qHTS Assay for Lipid Storage Modulators (AID 1519; calls by dose curve). Particulars: Drosophila S3 cells, BODIPY lipid droplet/cell ratio, laser cytometry, cells loaded with oleic acid. A digest of the protocol:
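Cells seeded at 5,000 per well were treated with compounds over a concentration series and loaded with oleic acid (400 uM, as added). Lipid droplet fluorescence (488 nm excitation, 500-530 nm channel) was read by laser-scanning cytometry and normalized to 20 uM Triacsin C.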

Results filed as inconclusive are left out. Activity calls are given as the source filed them. Unless noted, calls follow the shape of the dose curve; as a rule, active = well fitted curve in the direction sought with a large enough effect; inconclusive = small, poorly fitted or top-dose-only effect, or another doubt; inactive = no such curve, though single readings can be large; an effect the other way counts as inactive or inconclusive.

Chain of Cytochrome P450 2C19 (Homo sapiens) (P33261 whole entry, looked up): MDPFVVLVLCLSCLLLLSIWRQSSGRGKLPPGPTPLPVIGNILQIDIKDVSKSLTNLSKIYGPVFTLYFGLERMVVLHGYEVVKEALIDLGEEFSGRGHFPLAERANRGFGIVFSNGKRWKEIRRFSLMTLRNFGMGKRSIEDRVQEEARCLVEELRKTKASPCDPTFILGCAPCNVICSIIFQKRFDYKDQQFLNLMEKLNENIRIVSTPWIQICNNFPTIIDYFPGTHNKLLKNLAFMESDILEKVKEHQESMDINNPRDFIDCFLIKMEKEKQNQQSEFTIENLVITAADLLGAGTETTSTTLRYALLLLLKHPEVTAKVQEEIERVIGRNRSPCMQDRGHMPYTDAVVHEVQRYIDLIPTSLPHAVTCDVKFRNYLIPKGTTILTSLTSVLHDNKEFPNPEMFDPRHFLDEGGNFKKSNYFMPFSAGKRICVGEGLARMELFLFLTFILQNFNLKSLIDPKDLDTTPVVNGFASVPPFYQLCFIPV
Chain of N-terminal Xaa-Pro-Lys N-methyltransferase 1 (Homo sapiens) (Q9BV86 whole entry, looked up): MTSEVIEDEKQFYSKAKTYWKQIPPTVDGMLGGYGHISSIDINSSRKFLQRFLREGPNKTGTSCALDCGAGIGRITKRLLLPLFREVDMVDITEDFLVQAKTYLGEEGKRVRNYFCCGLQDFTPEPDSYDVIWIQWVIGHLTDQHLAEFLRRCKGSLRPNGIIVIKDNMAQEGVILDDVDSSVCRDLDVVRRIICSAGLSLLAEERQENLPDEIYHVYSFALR
Chain of Cytochrome P450 3A4 (Homo sapiens) (P08684 whole entry, looked up): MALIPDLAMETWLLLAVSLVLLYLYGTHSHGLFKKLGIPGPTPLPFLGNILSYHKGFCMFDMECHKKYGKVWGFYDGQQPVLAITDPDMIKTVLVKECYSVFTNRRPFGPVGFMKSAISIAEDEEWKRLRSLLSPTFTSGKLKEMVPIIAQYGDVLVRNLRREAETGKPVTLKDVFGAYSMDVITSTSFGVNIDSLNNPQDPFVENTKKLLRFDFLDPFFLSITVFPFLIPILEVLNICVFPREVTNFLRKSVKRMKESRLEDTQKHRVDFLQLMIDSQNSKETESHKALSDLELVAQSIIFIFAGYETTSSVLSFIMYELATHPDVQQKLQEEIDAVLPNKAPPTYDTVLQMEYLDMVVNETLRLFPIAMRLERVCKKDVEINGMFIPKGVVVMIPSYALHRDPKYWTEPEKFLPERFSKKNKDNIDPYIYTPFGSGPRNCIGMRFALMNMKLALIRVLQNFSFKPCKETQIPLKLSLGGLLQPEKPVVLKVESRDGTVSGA
Chain of Furin (Homo sapiens) (P09958 whole entry, looked up): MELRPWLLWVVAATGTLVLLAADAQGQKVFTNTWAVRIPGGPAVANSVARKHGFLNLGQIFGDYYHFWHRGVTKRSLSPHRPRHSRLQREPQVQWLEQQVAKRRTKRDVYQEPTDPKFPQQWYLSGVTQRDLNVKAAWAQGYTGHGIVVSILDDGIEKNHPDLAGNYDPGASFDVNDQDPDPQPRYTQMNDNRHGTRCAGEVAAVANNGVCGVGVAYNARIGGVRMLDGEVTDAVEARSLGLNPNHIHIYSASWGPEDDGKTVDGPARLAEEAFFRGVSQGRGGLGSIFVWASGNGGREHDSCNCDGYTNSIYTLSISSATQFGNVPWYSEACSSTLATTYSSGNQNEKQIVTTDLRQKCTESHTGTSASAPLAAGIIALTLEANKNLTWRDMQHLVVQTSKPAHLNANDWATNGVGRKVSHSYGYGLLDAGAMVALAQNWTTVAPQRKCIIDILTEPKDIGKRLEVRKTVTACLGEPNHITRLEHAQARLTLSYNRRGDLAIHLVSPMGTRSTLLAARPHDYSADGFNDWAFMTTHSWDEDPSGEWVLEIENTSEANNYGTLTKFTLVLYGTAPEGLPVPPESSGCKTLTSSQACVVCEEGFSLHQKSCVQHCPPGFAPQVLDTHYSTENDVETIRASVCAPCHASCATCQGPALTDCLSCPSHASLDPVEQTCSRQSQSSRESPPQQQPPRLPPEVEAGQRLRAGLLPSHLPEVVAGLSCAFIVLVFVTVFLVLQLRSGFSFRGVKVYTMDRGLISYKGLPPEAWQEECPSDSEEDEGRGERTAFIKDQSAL

On to `CC[C@H](C)[C@H]1O[C@]2(CC[C@@H]1C)C[C@@H]1C[C@@H](C/C=C(\C)[C@@H](O[C@H]3C[C@H](OC)[C@@H](O[C@H]4C[C@H](OC)[C@@H](O)[C@H](C)O4)[C@H](C)O3)[C@@H](C)/C=C/C=C3\CO[C@@H]4[C@H](O)C(C)=C[C@@H](C(=O)O1)[C@]34O)O2`, for which the Potency entry in [1], in test [2], in test [3], in test [4] and in test [5] was “inactive” in each case.
In the case of `O=C(CC1NCCC[C@H]1O)Cn1cnc2cc(Br)c(Cl)cc2c1=O` (some centres not stated), in [6], the Potency entry was “inactive”. Besides, the figures for the Potency in test [7] (parasite line A), in [7] (parasite line B) and in [8] were 2 µM (active), 3.55 µM (active) and 1 µM (active), respectively.
On to `Fc1ccccc1CNCc1ccc(-c2ccnc3[nH]ccc23)cc1`, for which the Potency result in test [9] was “inactive”.
Consider `CN(C)CC(=O)Nc1ccc2[nH]c(=O)c3ccccc3c2c1`, for which the result in test [10] was inactive.
In the case of `Clc1ccccc1CNCC1CCC(CNCc2ccccc2Cl)CC1` (configuration not stated), the Potency in [11] is > 46 µM (inactive); in [12], > 46 µM (inactive); in test [14], 0.794 µM (active). Moreover, the Potency entry in [13] and in test [15] was “inactive” throughout.
For `O=C(O)c1ccc(O)c2ncc(N3CCCN(CCc4cccc5ccccc45)CC3)cc12`, the Potency in [2] was 49.4 µM (active); in test [3] it was 3.55 µM (active). Further, the Potency result in test [4] and in test [5] was “inactive” each time.
Consider `CC(C)=CCC/C(C)=C/CC/C(C)=C/CSc1ccccc1C(=O)O`, for which the activity change, negative = inhibition in test [16] (at 38 µM (top of the series)) was 14.1% (inactive). In addition, the Potency in test [11] is > 46 µM (inactive); in test [12] it was > 46 µM (inactive); in [9], 39.8 µM (active). Also, the Potency entry in [13] and in test [1] was “inactive” each time.
As to `CS(=O)(=O)CCNCc1nc(-c2ccc3ncnc(Nc4ccc(OCc5cccc(F)c5)c(Cl)c4)c3c2)cs1`, the Potency in test [17] was 2.51 µM (active).
For `CN1CCN(CCC=C2c3ccccc3Sc3ccc(S(=O)(=O)N(C)C)cc32)CC1`, the activity change, negative = inhibition in test [16] (at 38 µM (top of the series)) is 18.8% (inactive). For the same molecule, the result in test [18] and in [19] was inactive. The Potency in [1] is 10 µM (active); in test [8], 5.01 µM (active). In addition, in test [6], the Potency entry is “inactive”.
As to `C=C1C(=O)O[C@H]2[C@H]1CC/C(C)=C\CC[C@@]1(C)O[C@@H]21`, the Potency entry in [1] was “inactive”.
As to `CCOC(=O)CCC(=O)O[C@H]1[C@H](O[C@@H]2[C@@H](C)[C@H](O[C@H]3C[C@@](C)(OC)[C@@H](O)[C@H](C)O3)[C@@H](C)C(=O)O[C@H](CC)[C@@](C)(O)[C@H](O)[C@@H](C)C(=O)[C@H](C)C[C@@]2(C)O)O[C@H](C)C[C@@H]1N(C)C`, in [16] (at 17.2 µM (top of the series)), the activity change, negative = inhibition is -0.678% (inactive). Also, the Potency in test [11] is > 20.6 µM (inactive).
As for `C=CC(=O)c1ccc2ccccc2c1`, the Potency in [17] was 25.1 µM (active).
Turning to `COc1cc(/C=C(\C#N)C(N)=O)cc(CSc2nc3ccccc3s2)c1O`, the Potency in [12] was > 46 µM (inactive); in [17], 3.98 µM (active); in [14] it was 3.16 µM (active). The Potency entry in test [15] was “inactive”.
Regarding `Nc1ncnc2c1c(I)cn2C1OC(CO)C(O)C1O` (configuration not stated), the Potency result in test [17] was “inactive”. In addition, the outcome in test [18] and in test [19] was inactive. Further, the Potency in test [9] is 0.851 µM (active).
`Cc1nc2c(O)cccc2c(=O)[nH]1`: the Potency is > 46 µM (inactive) in test [11], > 46 µM (inactive) in test [12] and 0.398 µM (active) in test [14]. The Potency entry in test [13] and in test [15] was “inactive” throughout. The molecule was classed as inactive in [10].
Consider `COc1cc(OC)c2ccc(=O)oc2c1`, for which, in test [17], the Potency is 31.6 µM (active). The outcome in [18] and in [19] was inactive. The activity change, negative = inhibition in test [20] (at 57.5 µM (top of the series)) is 13.4% (inactive). In addition, the max response in test [20] (measured here: cell count channel max response) was determined as 9.58%; in test [20] (measured here: lipid channel max response), 25.2%.

For the origin of these results see PubChem BioAssay (NCATS).
